According to PubChem BioAssay AID1159580 (chemical genetic matrix, 2015):
Among all 5,500 compounds or so, about 2,000 (36%) were called active. Not shown: some 18% with an inconclusive outcome. Cut-off read from the data, not from the text of the source: active = normalized growth mostly below about 0.91 (no sharp cut-off); inconclusive = no clear call, values can overlap the other calls; inactive = mostly above about 0.92. This is one part of the list.

Assay: chemical genetic growth profiling, strain panel (AID 1159580);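 note: tested at 20 µM; growth read once vehicle control cultures reached saturation at 30 °C; 1 = growth at the plate median or of vehicle wells; lower values mean less growth of the strain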
Conditions: growth OD

Measured: normalized growth

CC(=O)Oc1ccc(C(c2ccc(OC(C)=O)cc2)c2ccccn2)cc1
inactive: S. cerevisiae deletion strains, locus YJR075W, strain HOC1, hits give low values 0.978 | S. cerevisiae deletion strains, locus YKL009W, strain mrt4, hits give low values 0.985 | S. cerevisiae deletion strains, locus YKL068W, hits give low values 1 | S. cerevisiae deletion strains, locus YKL085W, strain MDH1 (second series), hits give low values 0.986 | S. cerevisiae deletion strains, locus YKL085W, strain MDH1, hits give low values 0.986 | S. cerevisiae deletion strains, locus YKL160W, strain elf1, hits give low values 1.03 | S. cerevisiae deletion strains, locus YKL190W, strain CNB1, hits give low values 0.989 | S. cerevisiae deletion strains, locus YKR001C, strain vps1, hits give low values 0.984 | S. cerevisiae deletion strains, locus YKR026C, strain gcn3, hits give low values 1.01 | S. cerevisiae deletion strains, locus YKR091W, strain srl3, hits give low values 1.02 | S. cerevisiae deletion strains, locus YLL001W, strain dnm1, hits give low values 1.01 | S. cerevisiae deletion strains, locus YLL026W, hits give low values 1.02 | S. cerevisiae deletion strains, locus YLL041C, strain sdh2, hits give low values 1.03 | S. cerevisiae deletion strains, locus YLR027C, strain aat2, hits give low values 1.02 | S. cerevisiae deletion strains, locus YLR039C, strain RIC1, hits give low values 0.986 | S. cerevisiae deletion strains, locus YLR058C, strain SHM2, hits give low values 0.984 | S. cerevisiae deletion strains, locus YLR102C, strain apc9, hits give low values 0.995 | S. cerevisiae deletion strains, locus YLR113W, strain HOG1, hits give low values 0.953 | S. cerevisiae deletion strains, locus YLR221C, strain rsa3, hits give low values 1.02 | S. cerevisiae deletion strains, locus YLR258W, strain gsy2, hits give low values 1.03 | S. cerevisiae deletion strains, locus YLR262C, strain YPT6 (second series), hits give low values 1.01 | S. cerevisiae deletion strains, locus YLR262C, strain YPT6, hits give low values 0.969 | S. cerevisiae deletion strains, locus YLR268W, strain sec22, hits give low values 0.992 | S. cerevisiae deletion strains, locus YLR320W, strain mms22, hits give low values 1 | S. cerevisiae deletion strains, locus YLR330W, strain CHS5, hits give low values 0.988 | S. cerevisiae deletion strains, locus YLR342W, strain FKS1 (second series), hits give low values 1.02 | S. cerevisiae deletion strains, locus YLR342W, strain FKS1, hits give low values 1.01 | S. cerevisiae deletion strains, locus YLR357W, strain rsc2, hits give low values 1.08 | S. cerevisiae deletion strains, locus YLR370C, strain arc18, hits give low values 1.03 | S. cerevisiae deletion strains, locus YLR371W, strain rom2, hits give low values 0.983 | S. cerevisiae deletion strains, locus YLR384C, strain iki3, hits give low values 1.02 | S. cerevisiae deletion strains, locus YLR418C, strain cdc73, hits give low values 0.999 | S. cerevisiae deletion strains, locus YML016C, strain PPZ1, hits give low values 0.981 | S. cerevisiae deletion strains, locus YML032C, strain rad52, hits give low values 0.998 | S. cerevisiae deletion strains, locus YML120C, strain ndi1, hits give low values 1 | S. cerevisiae deletion strains, locus YML124C, strain tub3, hits give low values 0.992 | S. cerevisiae deletion strains, locus YMR058W, strain fet3, hits give low values 1.01 | S. cerevisiae deletion strains, locus YMR078C, strain ctf18, hits give low values 0.985 | S. cerevisiae deletion strains, locus YMR125W, strain sto1, hits give low values 1.02 | S. cerevisiae deletion strains, locus YMR129W, hits give low values 1.02 | S. cerevisiae deletion strains, locus YMR205C, strain PFK2, hits give low values 0.985 | S. cerevisiae deletion strains, locus YMR223W, strain ubp8, hits give low values 0.987 | S. cerevisiae deletion strains, locus YMR231W, strain pep5, hits give low values 1.02 | S. cerevisiae deletion strains, locus YMR263W, strain SAP30, hits give low values 0.963 | S. cerevisiae deletion strains, locus YMR307W, strain GAS1, hits give low values 0.934 | S. cerevisiae deletion strains, locus YNL067W, strain RPL9B, hits give low values 0.965 | S. cerevisiae deletion strains, locus YNL071W, strain lat1, hits give low values 1.01 | S. cerevisiae deletion strains, locus YNL183C, strain NPR1, hits give low values 0.928 | S. cerevisiae deletion strains, locus YNL209W, strain ssb2, hits give low values 1 | S. cerevisiae deletion strains, locus YNL233W, strain BNI4, hits give low values 0.971 | S. cerevisiae deletion strains, locus YNL248C, strain rpa49, hits give low values 1.03 | S. cerevisiae deletion strains, locus YNL250W, strain rad50, hits give low values 0.98 | S. cerevisiae deletion strains, locus YNL271C, strain bni1, hits give low values 0.985 | S. cerevisiae deletion strains, locus YNL298W, strain CLA4, hits give low values 0.989 | S. cerevisiae deletion strains, locus YNL307C, strain MCK1, hits give low values 0.989 | S. cerevisiae deletion strains, locus YNL322C, strain KRE1 (second series), hits give low values 1.01 | S. cerevisiae deletion strains, locus YNL322C, strain KRE1, hits give low values 1 | S. cerevisiae deletion strains, locus YNR049C, strain mso1, hits give low values 1.01 | S. cerevisiae deletion strains, locus YNR052C, strain pop2, hits give low values 0.997 | S. cerevisiae deletion strains, locus YOL012C, strain htz1 1.18 | S. cerevisiae deletion strains, locus YOL147C, strain pex11, hits give low values 0.979 | S. cerevisiae deletion strains, locus YOR001W, strain rrp6, hits give low values 0.973 | S. cerevisiae deletion strains, locus YOR061W, strain CKA2, hits give low values 0.995 | S. cerevisiae deletion strains, locus YOR069W, strain VPS5, hits give low values 0.989 | S. cerevisiae deletion strains, locus YOR070C, strain gyp1, hits give low values 1 | S. cerevisiae deletion strains, locus YOR080W, strain dia2, hits give low values 1.02 | S. cerevisiae deletion strains, locus YOR083W, strain WHI5, hits give low values 1.02 | S. cerevisiae deletion strains, locus YOR106W, strain vam3, hits give low values 1.05 | S. cerevisiae deletion strains, locus YOR136W, strain idh2, hits give low values 0.975 | S. cerevisiae deletion strains, locus YOR144C, strain elg1, hits give low values 0.984 | S. cerevisiae deletion strains, locus YOR184W, strain ser1, hits give low values 1.01 | S. cerevisiae deletion strains, locus YOR231W, strain MKK1, hits give low values 0.974 | S. cerevisiae deletion strains, locus YOR265W, strain rbl2, hits give low values 1 | S. cerevisiae deletion strains, locus YOR270C, strain vph1, hits give low values 1.02 | S. cerevisiae deletion strains, locus YOR290C, strain snf2, hits give low values 1.04 | S. cerevisiae deletion strains, locus YOR316C, strain cot1, hits give low values 0.984 | S. cerevisiae deletion strains, locus YPL051W, strain arl3, hits give low values 1.01 | S. cerevisiae deletion strains, locus YPL078C, strain atp4, hits give low values 1.01 | S. cerevisiae deletion strains, locus YPL106C, strain sse1, hits give low values 1.03 | S. cerevisiae deletion strains, locus YPL240C, strain hsp82, hits give low values 1.02 | S. cerevisiae deletion strains, locus YPL241C, strain CIN2, hits give low values 0.996 | S. cerevisiae deletion strains, locus YPL256C, strain CLN2, hits give low values 1 | S. cerevisiae deletion strains, locus YPR119W, strain clb2, hits give low values 0.996 | S. cerevisiae deletion strains, locus YPR141C, strain kar3, hits give low values 0.974 | S. cerevisiae deletion strains, locus YPR163C, strain tif3, hits give low values 0.996 | S. cerevisiae deletion strains, locus YPR167C, strain met16, hits give low values 0.989 | S. cerevisiae deletion strains, strain wtn01, hits give low values 1.01 | S. cerevisiae strains, strain wild type, hits give low values 1
